Test [1] can be described thus: inhibitors of TNFa-induced NFkB p65 translocation, primary screen, imaging, HUVEC, MLSMR starter and 10KST1 sets (AID 438;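 active = inhibition above 20% together with a positive visual image hit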;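 note: compound added about 3h40 before a 20 min TNFalpha stimulation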;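 for inhibition: signal is the nuclear over cytoplasmic p65 intensity ratio per well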). The note with it: HUVEC TNFa-induced p65 nuclear translocation; cell count: measured here: nuclei count (cytotoxicity indicator), at 2.08 µM; inhibition: at 2 µM, stronger effect = higher value, 0% TNFa-plus-vehicle, 100% no-TNFa wells.
A short description of test [2]: inhibitors of mutant huntingtin aggregation, primary screen, imaging, exon1htt(103Q)mCFP cells, high-content imaging (AID 483;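 active = visual image review flags a hit and inhibition of aggregation exceeds 20%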;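 note: compound exposure lasted 3 days before fixation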;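 for nuclei count: percent of the per-plate median nuclei count of sample wells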). The following applies: exon1htt(103Q)mCFP cell line, aggregate imaging, at 2 µM; inhibition of aggregation: stronger effect = higher value; nuclei count: measured here: cell count, toxicity.
The nature of test [3]: inhibitors of E-selectin induction by TNFa, primary screen, imaging, HUVEC, immunofluorescence, MLSMR starter and 10KST1 sets (AID 487;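 active = visually confirmed hit in the image check and inhibition above 20%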;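 for inhibition: signal is fraction of cell area covered by stained E-selectin grains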;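 for nuclei count: 100% = median nuclei count of all wells on the same plate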). The note with it: HUVEC TNFalpha-induced E-selectin immunofluorescence imaging, at 2 µM; inhibition: stronger effect = higher value; nuclei count: measured here: cell number, toxicity.
Test [4] deals with Voltage-gated potassium channel subunit beta-2 (Rattus norvegicus) (UniProt P62483). Put plainly: KvBeta enzyme negative modulators, primary screen, biochemical, NADPH fluorescence (AID 622;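 active = fluorescence slope higher than the sample average by over 3 SD, cut at about -0.22 in these data, passing the limit was not always enough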;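 note: slope of raw intensity against log time taken from 70 to 1610 s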). The note with it: recombinant KvBeta, 4-cyanobenzaldehyde reduction, at 10 µM, stronger effect = higher value.
Voltage-gated potassium channel subunit beta-2 (Rattus norvegicus), sequence (P62483 whole entry, looked up): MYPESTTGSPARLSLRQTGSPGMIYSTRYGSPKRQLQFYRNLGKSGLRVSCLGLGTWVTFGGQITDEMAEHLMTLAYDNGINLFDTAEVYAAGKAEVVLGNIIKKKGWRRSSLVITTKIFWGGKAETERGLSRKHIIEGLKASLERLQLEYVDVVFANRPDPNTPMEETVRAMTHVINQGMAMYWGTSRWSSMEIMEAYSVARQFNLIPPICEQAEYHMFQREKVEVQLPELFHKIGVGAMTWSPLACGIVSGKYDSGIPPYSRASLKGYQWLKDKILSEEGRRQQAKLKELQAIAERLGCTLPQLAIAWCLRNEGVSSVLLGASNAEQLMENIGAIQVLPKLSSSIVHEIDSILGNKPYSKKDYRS
For test [5] the target is unchanged. Put plainly: KvBeta positive modulators, primary screen, biochemical, NADPH fluorescence (AID 623;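 active = NADPH fluorescence slope more negative than the mean of all samples by about 3 SD, 99.7% confidence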;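 note: fluorescence intensity change per second fitted from 20 to 320 s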). The following applies: Recombinant KvBeta, NADPH fluorescence decrease slope, 10 min; at 10 µM; stronger effect = lower value.
Test [6] concerns the target Alpha-2C adrenergic receptor (Homo sapiens) (UniProt P18825). Put plainly: modulators of alpha2C/GIRK thallium flux, primary screen, cell-based, HEK293 alpha2C/GIRK1/2 (AID 624).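 Note: slope of fluorescence ratio to pre-addition baseline per second over 15 to 24 s.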 The note with it: thallium flux BTC fluorescence, at 10 µM, actives lie on both sides.
Test [7] is described as follows: inhibitors of Sendai virus-induced IRF3 signaling, primary screen, TLR/RLR signaling modifier project, cell-based, Sendai virus stimulus, luciferase, 10K MLSCN set (AID 602276;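 active = inhibition at or above 50% at 10 µM; inactive = inhibition below 50%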;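 note: firefly luciferase from ISG56 promoter only with Renilla not read in this screen; 0% = Sendai virus plus DMSO and 100% = medium plus DMSO without virus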). The following applies: HEK293 RL24 IRF3 luciferase reporter, at 10 µM, stronger effect = higher value. (In a reporter assay the amount or activity of a reporter protein is the signal.)
Test [8] in a line: inhibitors of poly I:C-induced TLR3 signaling, primary screen, cell-based, poly I:C stimulus, luciferase, 10K MLSCN set (AID 602277;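 active = inhibition of the reporter signal at or above 50%; inactive = inhibition below 50%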). The note with it: HEK293-TLR3 RL24 IRF3 luciferase reporter, at 10 µM, stronger effect = higher value.

SMILES strings stand for the structures. Active and inactive are the calls of the source.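 Rule for the calls, unless noted: active = fluorescence slope after compound addition differing from the mean of all screened samples at 99.7% confidence, in either direction; inactive = the rest.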

By inhibition is commonly meant the relative decrease from the control value, in per cent.

Alpha-2C adrenergic receptor (Homo sapiens), sequence (P18825 whole entry, looked up): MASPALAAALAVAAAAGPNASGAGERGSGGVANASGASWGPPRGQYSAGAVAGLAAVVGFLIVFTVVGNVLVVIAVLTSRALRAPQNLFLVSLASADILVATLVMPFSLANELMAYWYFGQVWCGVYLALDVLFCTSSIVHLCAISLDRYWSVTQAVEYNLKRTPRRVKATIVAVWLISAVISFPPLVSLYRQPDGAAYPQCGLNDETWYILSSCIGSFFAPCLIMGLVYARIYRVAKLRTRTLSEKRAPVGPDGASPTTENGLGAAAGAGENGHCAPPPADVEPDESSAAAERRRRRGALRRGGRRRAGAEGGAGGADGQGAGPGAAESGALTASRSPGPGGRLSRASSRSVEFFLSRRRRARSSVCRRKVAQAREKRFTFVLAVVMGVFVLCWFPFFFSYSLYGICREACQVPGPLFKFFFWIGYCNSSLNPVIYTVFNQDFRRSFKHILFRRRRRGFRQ

Consider `Cc1cc(N2CCN(c3ccccn3)CC2)n2nc(C)nc2n1`, for which the cell count in test [1] was 435. Further, the inhibition in test [1] is 3.5% (inactive); in test [3] it was -4.2% (inactive); in test [7], 12.8% (inactive); in test [8], -7.58% (inactive). Also, the inhibition of aggregation in test [2] is -16.4% (inactive). Besides, the nuclei count in test [2] is 105%; in test [3], 111%. In addition, in test [4], the fluorescence slope was -0.376 (inactive). Moreover, the NADPH fluorescence slope in test [5] was -3.3e-05 (inactive). In test [6], the slope is 0.00609 (inactive).
With `COc1ccc2c(CC(=O)Nc3ccc(OC)c(NS(=O)(=O)c4ccc(F)cc4)c3)coc2c1`, the cell count in test [1] was found to be 403. Besides, the inhibition in test [1] was -1.4% (inactive); in test [3], -29.3% (inactive); in test [7], 9% (inactive); in test [8] it was 18.5% (inactive). Moreover, in test [2], the inhibition of aggregation is 2.9% (inactive). In addition, the nuclei count in test [2] amounted to 116%; in test [3], 100%. In test [4], the fluorescence slope was -0.275 (inactive). In addition, the NADPH fluorescence slope in test [5] is -8.3e-06 (inactive). In test [6], the slope was 0.00715 (inactive).
Consider `COC(=O)c1cccc(S(=O)(=O)N2CCC(C)CC2)c1`, for which the cell count in test [1] came out at 326. The inhibition in test [1] was -10.3% (inactive); in test [3], -70.6% (inactive); in test [7], 0.114% (inactive); in test [8], -2.56% (inactive). The inhibition of aggregation in test [2] was 11.2% (inactive). The figures for the nuclei count in test [2] and in test [3] were 95.5% and 93%, respectively. Moreover, the fluorescence slope in test [4] is -0.547 (inactive). The NADPH fluorescence slope in test [5] is 5.2e-05 (inactive). Also, the slope in test [6] was 0.00519 (inactive).
Regarding `COc1ccc(N(C)C(=O)CCS(=O)(=O)c2cccc3nonc23)c(OC)c1`, the cell count in test [1] came to 557. Also, the inhibition was -1.4% (inactive) in test [1], -18.3% (inactive) in test [3], 4.07% (inactive) in test [7] and 16.9% (inactive) in test [8]. Moreover, the inhibition of aggregation in test [2] is -17.3% (inactive). Further, the results for the nuclei count in test [2] and in test [3] were 121% and 125%, respectively. The fluorescence slope in test [4] is -0.488 (inactive). In addition, in test [5], the NADPH fluorescence slope is -0.000205 (inactive). In addition, the slope in test [6] is 0.00467 (inactive).
Regarding `Fc1cccc(Cl)c1Cn1nnc2c(NCc3ccccn3)ncnc21`, the cell count in test [1] amounted to 716. The inhibition in test [1] is -10.5% (inactive); in test [3], -26.6% (inactive); in test [7], 6.08% (inactive); in test [8] it was 9.56% (inactive). Also, the inhibition of aggregation in test [2] was 15.5% (inactive). The nuclei count in test [2] stood at 120%; in test [3], 108%. Also, the fluorescence slope in test [4] is -0.514 (inactive). The NADPH fluorescence slope in test [5] was -6.7e-05 (inactive). Besides, the slope in test [6] was 0.0046 (inactive).
With `CCN(CC)CCNC(=O)CCn1c(=S)[nH]c2cc3c(cc2c1=O)OCO3`, the cell count in test [1] amounted to 380. Further, the inhibition in test [1] is -3% (inactive); in test [3], 7.2% (inactive); in test [7], -5.94% (inactive); in test [8] it was 28.2% (inactive). Besides, in test [2], the inhibition of aggregation was -16.9% (inactive). Further, the nuclei count in test [2] is 99.9%; in test [3], 114%. Also, the fluorescence slope in test [4] is -0.501 (inactive). For the same compound, the NADPH fluorescence slope in test [5] is -2.4e-05 (inactive). Moreover, the slope in test [6] is 0.00645 (inactive).
Regarding `CCN(CC)S(=O)(=O)c1ccc(S(=O)(=O)N(Cc2ccccn2)Cc2ccco2)cc1`, the cell count in test [1] was found to be 322. Also, the inhibition in test [1] is -0.8% (inactive); in test [3], -68.2% (inactive); in test [7], 6.58% (inactive); in test [8], 18.5% (inactive). The inhibition of aggregation in test [2] was -9.2% (inactive). The nuclei count in test [2] worked out at 112%; in test [3], 123%. Also, the fluorescence slope in test [4] was -0.608 (inactive). In addition, in test [5], the NADPH fluorescence slope is 6.2e-06 (inactive). Also, the slope in test [6] is 0.00512 (inactive).
For `COC(=O)CCC(=O)Nc1cccc(Cl)c1`, the cell count in test [1] stood at 205. For the same compound, the inhibition in test [1] is 42.5% (active); in test [3] it was -12.1% (inactive); in test [7] it was 3.5% (inactive); in test [8] it was 17.1% (inactive). The inhibition of aggregation in test [2] is 5% (inactive). For the same compound, the nuclei count is 99.2% in test [2] and 94.4% in test [3]. The fluorescence slope in test [4] was -0.593 (inactive). The NADPH fluorescence slope in test [5] is -3.8e-05 (inactive). For the same compound, the slope in test [6] is 0.00629 (inactive).
For `Cc1ccccc1CSc1nnc(C)c(=O)[nH]1`, the cell count in test [1] worked out at 600. Moreover, the inhibition in test [1] was 1.1% (inactive); in test [3], -37.9% (inactive); in test [7] it was 12.3% (inactive); in test [8], 13.6% (inactive). Moreover, the inhibition of aggregation in test [2] was -41.3% (inactive). Further, the nuclei count in test [2] came to 105%; in test [3], 133%. In addition, the fluorescence slope in test [4] was -0.581 (inactive). Besides, the NADPH fluorescence slope in test [5] was 1.6e-05 (inactive). Also, the slope in test [6] was 0.00756 (inactive).
Regarding `Cc1ccc(C)c2[nH]c(=O)c(CCNC(=O)CC(C)(C)C)cc12`, the cell count in test [1] came to 650. Also, the inhibition in test [1] is -5.3% (inactive); in test [3] it was 16.6% (inactive); in test [7], 4.63% (inactive); in test [8], 16.5% (inactive). Moreover, the inhibition of aggregation in test [2] is 33.1% (inactive). The results for the nuclei count in test [2] and in test [3] were 63.8% and 90.8%, respectively. In test [4], the fluorescence slope was -0.557 (inactive). For the same compound, the NADPH fluorescence slope in test [5] was -5.3e-05 (inactive). In addition, in test [6], the slope was 0.00614 (inactive).
Regarding `CCCCOc1ccc(-c2ncc(Cl)cn2)cc1`, the cell count in test [1] was 469. Moreover, the inhibition in test [1] was 3% (inactive); in test [3] it was -10% (inactive); in test [7], -30% (inactive); in test [8], -146% (inactive). In addition, in test [2], the inhibition of aggregation is 13.9% (inactive). Besides, the nuclei count in test [2] amounted to 98.8%; in test [3], 115%. Also, the fluorescence slope in test [4] was -0.434 (inactive). For the same compound, the NADPH fluorescence slope in test [5] is -6.7e-06 (inactive). Besides, the slope in test [6] was 0.00373 (inactive).
Turning to `Cc1ccc(NC(=O)C2CC=CCC2C(=O)N2CCCCC2)cc1` (centres undefined), the cell count in test [1] was 636. Also, the inhibition was -23.5% (inactive) in test [1], -9.5% (inactive) in test [3], -0.377% (inactive) in test [7] and 26.9% (inactive) in test [8]. Besides, in test [2], the inhibition of aggregation was -67% (inactive). The figures for the nuclei count in test [2] and in test [3] were 66.9% and 94.3%, respectively. Moreover, the fluorescence slope in test [4] was -0.499 (inactive). Further, the NADPH fluorescence slope in test [5] was -2.1e-05 (inactive). Also, the slope in test [6] is 0.00665 (inactive).
On to `O=C1N(c2ccccc2)C2CS(=O)(=O)CC2N1c1ccc(Br)cc1` (centres undefined), for which the cell count in test [1] is 566. The inhibition is -12.3% (inactive) in test [1], -32.1% (inactive) in test [3], 6.69% (inactive) in test [7] and 17.5% (inactive) in test [8]. Moreover, in test [2], the inhibition of aggregation is 4% (inactive). For the same compound, the nuclei count in test [2] amounted to 88.5%; in test [3] it was 127%. In addition, the fluorescence slope in test [4] is -0.432 (inactive). Also, the NADPH fluorescence slope in test [5] is -1.5e-05 (inactive). In addition, the slope in test [6] is 0.00616 (inactive).
With `C=CCn1c(SCC(=O)C(C)(C)C)nnc1-c1ccccn1`, the cell count in test [1] is 583. The inhibition in test [1] was -3.4% (inactive); in test [3], 9.2% (inactive); in test [7], 12.5% (inactive); in test [8], 18.5% (inactive). Also, the inhibition of aggregation in test [2] is 16.4% (inactive). Moreover, the nuclei count in test [2] is 83.3%; in test [3] it was 90.9%. Moreover, in test [4], the fluorescence slope was -0.291 (inactive). Besides, the NADPH fluorescence slope in test [5] was -5.6e-05 (inactive). In addition, in test [6], the slope was 0.00526 (inactive).
